Measured values reported in ChEMBL document CHEMBL1157539, “Thousands of chemical starting points for antimalarial lead identification” (Nature, 2010).

system: Plasmodium falciparum; experiment: GSK_TCMDC: Inhibition of Plasmodium falciparum Dd2 in whole red blood cells, using parasite LDH activity as an index of growth. Test compounds present at 2uM; assay type: functional

**Q.** `CC(=O)Nc1ccc(CN(Cc2ccc(OC(C)(C)C)cc2)Cc2ccc3c(c2)OCCO3)cc1` was tested. Which Inhibition did it give?
**A.** 75%

**Q.** Which Inhibition does the source give for `CCN(CCCNc1nc(=S)[nH]c2cc(OC)c(OC)cc12)c1ccccc1` here?
**A.** 23%

**Q.** For `COc1cccc(NC(=O)Nc2c(-c3cccc(C(F)(F)F)c3)c(C(F)(F)F)nn2C)c1`, which Inhibition is on record?
**A.** 30%

**Q.** `CN(C(=O)NCCc1ccccc1)C1CCN(CCCCCNC(=O)/C=C/c2ccc(Cl)c(Cl)c2)CC1` was tested. Which Inhibition did it give?
**A.** 11%

**Q.** Which Inhibition does the source give for `N=C(Nc1nc(-c2ccccn2)cc2ccccc12)c1cccc(Cl)c1` here?
**A.** 99%

**Q.** `COc1cc(C=C(C2=NC(=O)CS2)c2nc3cccnc3n2C)ccc1O` was tested. Which Inhibition did it give?
**A.** 48%

**Q.** For `Fc1ccc2[nH]c(-c3ccc(-c4ccc(CNCc5ccccc5)cc4)cc3)nc2c1.O=C(O)C(F)(F)F`, which Inhibition is on record?
**A.** 94%

**Q.** `Cc1cc(N[C@@H](CC(C)C)C(=O)Nc2ccccc2)nc(NCCc2ccccc2)n1.O=C(O)C(F)(F)F` was tested. Which Inhibition did it give?
**A.** 87%

**Q.** Which Inhibition does the source give for `Nc1ccc(-c2nc3cc(-c4ccc5[nH]c(-c6ccc(N)cc6)nc5c4)ccc3[nH]2)cc1` here?
**A.** 96%

**Q.** How did the Inhibition turn out when `C=C[C@]1(C)C[C@@H](OC(=O)CNC[C@@H](O)CN2C[C@H](c3ccnc4ccc(OC)nc34)OC2=O)[C@@]2(C)[C@@H]3C(=O)CC[C@@]3(CC[C@@H]2C)[C@@H](C)[C@@H]1O` was run?
**A.** 82%

**Q.** `Nc1nc(N)c2cc(Sc3ccc4ccccc4c3)ccc2n1` was tested. Which Inhibition did it give?
**A.** 92%

**Q.** For `CC(C)(C)c1ccc(CN2CCC(CNC(=O)c3cc(-c4ccccc4C(F)(F)F)cs3)C2)cc1.O=C(O)C(F)(F)F` (configuration not stated), which Inhibition is on record?
**A.** 11%

**Q.** Which Inhibition does the source give for `O=C(NCCc1ccc(Cl)c(Cl)c1)[C@@H]1CCCN1C(=O)c1ccc(O)c(-c2cccc(C(F)(F)F)c2)c1` here?
**A.** 82%

**Q.** Which Inhibition does the source give for `Cl.O=C(c1ccc(Cl)cc1)C1CCN(CCCOc2ccc3c(c2)CCNCC3)CC1` here?
**A.** 23%

**Q.** For `COC(=O)c1ccc2c(c1)nc(Nc1cccc(F)c1)n2CC(O)c1ccccn1` (configuration not stated), which Inhibition is on record?
**A.** 96%

**Q.** `Cc1cc(N2CCCN(CC3CCCCC3)CC2)nc(Nc2ccc(Br)cc2)n1` was tested. Which Inhibition did it give?
**A.** 54%

**Q.** For `c1cncc(NCc2ccc(-c3cc4ccncc4cc3OC3CCNCC3)s2)c1`, which Inhibition is on record?
**A.** 19%

**Q.** Which Inhibition does the source give for `Cc1cc(-c2cccc(CNC3CCN(C)CC3)c2)ccc1S(=O)(=O)NCc1ccccc1.O=C(O)C(F)(F)F` here?
**A.** 90%

**Q.** For `COc1cccc(OC(C)(C)c2nc(N[C@@H](C)c3ccccc3)c3cn[nH]c3n2)c1`, which Inhibition is on record?
**A.** 69%

**Q.** `CCCCCCN1CCC(NCc2cccc3ccccc23)CC1.O=C(O)C(F)(F)F` was tested. Which Inhibition did it give?
**A.** 12%

**Q.** For `CCCCCN1CCCN(Cc2cccc(NC(=O)c3cc4ccccc4s3)c2)CC1.O=C(O)C(F)(F)F`, which Inhibition is on record?
**A.** 30%

**Q.** How did the Inhibition turn out when `c1ccc(Oc2ccc(Nc3ccnc4ccc(-c5ccccn5)cc34)cc2)cc1` was run?
**A.** 10%

**Q.** For `CCC(Cc1cnc2nc(N)nc(N)c2n1)c1ccc(C(=O)N[C@@H](CCC(=O)O)C(=O)O)cc1` (some centres not stated) [EDATREXATE], which Inhibition is on record?
**A.** 98%

**Q.** How did the Inhibition turn out when `c1csc(-c2ccc3c(c2)CC(NCc2c[nH]c4cnccc24)C3)c1` (configuration not stated) was run?
**A.** 34%

**Q.** For `CCNc1c2ccc(Cl)cc2nc2ccc(OC)cc12.Cl`, which Inhibition is on record?
**A.** 100%

**Q.** For `COc1ccc2nccc([C@@H](O)CN3CCC(NC(=O)c4ccc(Oc5ccccc5)cc4)CC3)c2c1`, which Inhibition is on record?
**A.** 13%

**Q.** How did the Inhibition turn out when `COc1cc(N)c(Cl)cc1C(=O)NCC1CCN(c2nc(C)cc(C)n2)CC1` was run?
**A.** 95%

system: HepG2; experiment: GSK_TCMDC: Percent inhibition of human HepG2 cell line. Test compounds present at 10uM.; assay type: functional

**Q.** For `CCCc1cc(Cc2cnc(N)nc2N)ccc1OCCCCCC(=O)O.Cl`, which Inhibition is on record?
**A.** 3%

**Q.** With `CC(NCCC1CCC(NC(=O)N[C@H](C)C(O)(c2ccccc2)c2ccccc2)CC1)c1cccc2ccccc12` (some centres not stated) as the compound, how does the Inhibition read?
**A.** 43%

**Q.** `Cn1cncc1C(=O)Nc1ccc(-c2cccc(-c3nc4cc(C(F)(F)F)ccc4[nH]3)c2)cc1` was tested. Which Inhibition did it give?
**A.** 34%

**Q.** How did the Inhibition turn out when `O=C(NC1CCN(Cc2ccccc2)CC1)c1ccc(-c2nc3cc(Cl)c(Cl)cc3[nH]2)c(F)c1` was run?
**A.** 4%

**Q.** Which Inhibition does the source give for `CN(Cc1ccc(-c2ccc(C(F)(F)F)cc2)cc1)C(=O)Cn1c(CCc2cccc(F)c2F)cc(=O)c2ccc(OCC3CCCN3C)cc21.O=C(O)C(O)C(O)C(=O)O` (configuration not stated) here?
**A.** 100%

**Q.** For `Cc1cccc2nc(-c3ccc(-c4cccc(NC(=O)CN5CCN(C)CC5)c4)s3)[nH]c12`, which Inhibition is on record?
**A.** 7%

**Q.** How did the Inhibition turn out when `O=C(Nc1ccc(Cl)cc1C(=O)Nc1cccc(F)c1)c1ccc([N+](=O)[O-])cc1` was run?
**A.** 10%

**Q.** `COc1ccc(Nc2ncc3c(-c4cccc(NC(=O)Cc5cccc(F)c5)c4)c[nH]c3n2)cc1OC` was tested. Which Inhibition did it give?
**A.** 24%

**Q.** For `Cc1ccc2[nH]c(C)cc(=NN=Cc3ccc(Cl)cc3)c2c1`, which Inhibition is on record?
**A.** 0%

**Q.** `O=C(NC(=O)c1ccccc1)NC1CCN(c2ccnc3cc(Cl)ccc23)C1.O=C(O)C(F)(F)F` (configuration not stated) was tested. Which Inhibition did it give?
**A.** 32%

**Q.** `CS(=O)(=O)c1ccc(CNCc2cccc(-c3cccc(-c4nc5cc(C(F)(F)F)ccc5[nH]4)c3)c2)cc1.O=C(O)C(F)(F)F` was tested. Which Inhibition did it give?
**A.** 5%

**Q.** For `COc1cccc(CC(=O)N2CCC(n3c(C)nc4ccc(C)cc43)CC2)c1`, which Inhibition is on record?
**A.** 1%

**Q.** `CC(C)C[C@@H](C(=O)N[C@@H](CCCCNC(=O)OCc1ccccc1)C(=O)Nc1nccs1)[C@H](C)N(O)C=O` was tested. Which Inhibition did it give?
**A.** 0%

**Q.** With `CC(=O)Nc1ccc(CN(Cc2ccc(OC(C)(C)C)cc2)Cc2ccc3c(c2)OCCO3)cc1` as the compound, how does the Inhibition read?
**A.** 7%

**Q.** For `CCN(CCCNc1nc(=S)[nH]c2cc(OC)c(OC)cc12)c1ccccc1`, which Inhibition is on record?
**A.** 14%

**Q.** How did the Inhibition turn out when `COc1cccc(NC(=O)Nc2c(-c3cccc(C(F)(F)F)c3)c(C(F)(F)F)nn2C)c1` was run?
**A.** 2%

**Q.** `CN(C(=O)NCCc1ccccc1)C1CCN(CCCCCNC(=O)/C=C/c2ccc(Cl)c(Cl)c2)CC1` was tested. Which Inhibition did it give?
**A.** 43%

**Q.** With `N=C(Nc1nc(-c2ccccn2)cc2ccccc12)c1cccc(Cl)c1` as the compound, how does the Inhibition read?
**A.** 54%

**Q.** With `COc1cc(C=C(C2=NC(=O)CS2)c2nc3cccnc3n2C)ccc1O` as the compound, how does the Inhibition read?
**A.** 7%

**Q.** Which Inhibition does the source give for `Fc1ccc2[nH]c(-c3ccc(-c4ccc(CNCc5ccccc5)cc4)cc3)nc2c1.O=C(O)C(F)(F)F` here?
**A.** 35%

**Q.** How did the Inhibition turn out when `Cc1cc(N[C@@H](CC(C)C)C(=O)Nc2ccccc2)nc(NCCc2ccccc2)n1.O=C(O)C(F)(F)F` was run?
**A.** 0%

**Q.** How did the Inhibition turn out when `Nc1ccc(-c2nc3cc(-c4ccc5[nH]c(-c6ccc(N)cc6)nc5c4)ccc3[nH]2)cc1` was run?
**A.** 45%

**Q.** How did the Inhibition turn out when `C=C[C@]1(C)C[C@@H](OC(=O)CNC[C@@H](O)CN2C[C@H](c3ccnc4ccc(OC)nc34)OC2=O)[C@@]2(C)[C@@H]3C(=O)CC[C@@]3(CC[C@@H]2C)[C@@H](C)[C@@H]1O` was run?
**A.** 0%

**Q.** How did the Inhibition turn out when `Nc1nc(N)c2cc(Sc3ccc4ccccc4c3)ccc2n1` was run?
**A.** 66%

**Q.** For `CC(C)(C)c1ccc(CN2CCC(CNC(=O)c3cc(-c4ccccc4C(F)(F)F)cs3)C2)cc1.O=C(O)C(F)(F)F` (configuration not stated), which Inhibition is on record?
**A.** 61%

**Q.** How did the Inhibition turn out when `O=C(NCCc1ccc(Cl)c(Cl)c1)[C@@H]1CCCN1C(=O)c1ccc(O)c(-c2cccc(C(F)(F)F)c2)c1` was run?
**A.** 0%

**Q.** How did the Inhibition turn out when `Cl.O=C(c1ccc(Cl)cc1)C1CCN(CCCOc2ccc3c(c2)CCNCC3)CC1` was run?
**A.** 78%

**Q.** Which Inhibition does the source give for `COC(=O)c1ccc2c(c1)nc(Nc1cccc(F)c1)n2CC(O)c1ccccn1` (configuration not stated) here?
**A.** 0%

**Q.** For `Cc1cc(N2CCCN(CC3CCCCC3)CC2)nc(Nc2ccc(Br)cc2)n1`, which Inhibition is on record?
**A.** 24%

**Q.** For `c1cncc(NCc2ccc(-c3cc4ccncc4cc3OC3CCNCC3)s2)c1`, which Inhibition is on record?
**A.** 4%

**Q.** How did the Inhibition turn out when `Cc1cc(-c2cccc(CNC3CCN(C)CC3)c2)ccc1S(=O)(=O)NCc1ccccc1.O=C(O)C(F)(F)F` was run?
**A.** 53%

**Q.** Which Inhibition does the source give for `COc1cccc(OC(C)(C)c2nc(N[C@@H](C)c3ccccc3)c3cn[nH]c3n2)c1` here?
**A.** 44%

**Q.** Which Inhibition does the source give for `CCCCCCN1CCC(NCc2cccc3ccccc23)CC1.O=C(O)C(F)(F)F` here?
**A.** 21%

**Q.** How did the Inhibition turn out when `CCCCCN1CCCN(Cc2cccc(NC(=O)c3cc4ccccc4s3)c2)CC1.O=C(O)C(F)(F)F` was run?
**A.** 29%

**Q.** With `c1ccc(Oc2ccc(Nc3ccnc4ccc(-c5ccccn5)cc34)cc2)cc1` as the compound, how does the Inhibition read?
**A.** 4%

**Q.** How did the Inhibition turn out when `CCC(Cc1cnc2nc(N)nc(N)c2n1)c1ccc(C(=O)N[C@@H](CCC(=O)O)C(=O)O)cc1` (some centres not stated) [EDATREXATE] was run?
**A.** 64%

**Q.** With `c1csc(-c2ccc3c(c2)CC(NCc2c[nH]c4cnccc24)C3)c1` (configuration not stated) as the compound, how does the Inhibition read?
**A.** 9%

**Q.** Which Inhibition does the source give for `CCNc1c2ccc(Cl)cc2nc2ccc(OC)cc12.Cl` here?
**A.** 16%

**Q.** How did the Inhibition turn out when `COc1ccc2nccc([C@@H](O)CN3CCC(NC(=O)c4ccc(Oc5ccccc5)cc4)CC3)c2c1` was run?
**A.** 39%

**Q.** `COc1cc(N)c(Cl)cc1C(=O)NCC1CCN(c2nc(C)cc(C)n2)CC1` was tested. Which Inhibition did it give?
**A.** 0%
